From PubChem BioAssay (Tox21)
Results filed as inconclusive are left out. Calls of active or inactive are those of the source. Unless noted, the call rests on the fitted dose curve; in most records, active means well fitted curve in the direction sought with a large enough effect in the repeat runs; inconclusive means weak or mixed curves; inactive means no such curve, though single readings can be large; an effect the other way counts as inactive or inconclusive.

What was measured:
[1] = molecular target: Progesterone receptor (Homo sapiens) (UniProt P06401); assay: qHTS assay to identify small molecule agonists of the progesterone receptor (PR) signaling pathway (AID 1346784; calls by dose curve; further: nearly all actives have a fitted effect of over 30% in size); conditions: PR-UAS-bla HEK293T, beta-lactamase FRET ratio, 16 h; series mostly up to 92.4 µM
Summary of the method: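 Agonist qHTS: compounds pinned onto 3,000 PR-UAS-bla HEK 293T cells per well in charcoal-stripped serum medium, 16hr at 37C, then beta-lactamase activity measured by LiveBLAzer FRET fluorescence after 2 hours at room temperature.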

[2] = molecular target: Progesterone receptor (Homo sapiens) (UniProt P06401); assay: qHTS assay to identify small molecule antagonists of the progesterone receptor (PR) signaling pathway (AID 1346795; active means well fitted inhibition curve with a large enough effect in the signal ratio in the repeat runs, not every such curve was filed as active; the % refers to the signal ratio); conditions: PR-UAS-bla HEK293T, beta-lactamase FRET ratio, 16 h; series mostly up to 92.4 µM
Summary of the method: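 Antagonist mode with agonist R5020 at 1 nM final and 16 hr incubation at 37C. Reporter was beta-lactamase driven by UAS in HEK293T (PR-UAS-bla), 2% charcoal-stripped serum; signal from LiveBLAzer FRET substrate, 2 hr at room temperature.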

[3] = qHTS assay to identify small molecule antagonists of the progesterone receptor (PR) signaling pathway - cell viability counter screen (AID 1346798); conditions: PR-UAS-bla HEK293T viability, CellTiter-Glo luminescence, 16 h; series mostly up to 92.4 µM; further: nearly all actives have a fitted effect of over 50% in size; further: potency means the concentration at half of the fitted maximal effect
Summary of the method: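 Cytotoxicity read as CellTiter-Glo luminescence (30 min, room temperature) in the same wells as the beta-lactamase readout. HEK293T PR-UAS-bla cells in charcoal-stripped 2% FBS received compound and R5020, then 16 h at 37C, 5% CO2.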

[4] = qHTS assay to identify small molecule agonists of the progesterone receptor (PR) signaling pathway - cell viability counter screen (AID 1346799; calls by dose curve; further: nearly all actives have a fitted effect of over 45% in size); conditions: PR-UAS-bla HEK293T viability, CellTiter-Glo luminescence, 16 h; series mostly up to 92.4 µM
Summary of the method: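 Cytotoxicity measured by CellTiter-Glo luminescence (30 min, RT) in the same wells as the PR beta-lactamase agonist read. Those HEK293T cells had 16 h compound treatment at 37 C in 2% charcoal-stripped FBS medium.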

[5] = qHTS assay to identify small molecule antagonists of the TGF-beta/Smad signaling pathway - cell viability counter screen (AID 1346824); conditions: SBE-bla HEK293T viability, CellTiter-Glo luminescence; series mostly up to 76.8 µM; further: nearly all actives have a fitted effect of over 50% in size
Summary of the method: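 SBE-bla HEK 293T cells, incubated overnight, then compound plus 0.25 ng/mL TGF-beta1 (stock added) for 5 hr at 37 C. Viability was read in the same wells by CellTiter-Glo luminescence after 30 min at room temperature.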

[6] = qHTS assay to identify small molecule agonists of the TGF-beta/Smad signaling pathway (AID 1346859; active means well fitted activation curve with a large enough effect in the signal ratio in the repeat runs, not every such curve was filed as active; the % refers to the signal ratio); conditions: SBE-bla HEK293T, TGF-beta/Smad beta-lactamase reporter, 5 h; series mostly up to 76.8 µM
Summary of the method: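 Fluorescence (ex 405 nm; em 460 and 530 nm) was read 2 h after LiveBLAzer FRET substrate at RT. The preceding compound treatment of overnight-plated SBE-bla HEK293T cells lasted 5 h at 37 C.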

[7] = molecular target: Thyrotropin-releasing hormone receptor (Homo sapiens) (UniProt P34981); assay: qHTS assay to identify small molecule antagonists of the thyrotropin-releasing hormone receptor (TRHR) signaling pathway (AID 1346877; active means well fitted inhibition curve with a large enough effect in the repeat runs, not every such curve was filed as active); conditions: TRHR-HEK293, TRH-induced calcium fluorescence, antagonist mode; series mostly up to 51.3 µM
Summary of the method: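 Screening used HEK293 cells engineered with TRHR, with a brief 5 min room-temperature compound exposure preceding addition of TRH to 1 nM. The read-out was kinetic calcium-dye fluorescence, concentration-response from 15 doses in triplicate.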

[8] = molecular target: Thyrotropin-releasing hormone receptor (Homo sapiens) (UniProt P34981); assay: qHTS assay to identify small molecule agonists of the thyrotropin-releasing hormone receptor (TRHR) signaling pathway (AID 1346891; calls by dose curve); conditions: TRHR-HEK293 calcium fluorescence, agonist mode; series mostly up to 57.6 µM
Summary of the method: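 Agonist-mode intracellular calcium readout: kinetic fluorescence over 3 min at 1 s intervals after compound addition to TRHR-HEK293 cells (18 h seeded, 2 h dye-loaded at 37 C). Fifteen concentrations, triplicates.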

[9] = Human pregnane X receptor (PXR) small molecule agonists, qHTS cell viability counter screen (AID 1346977); conditions: PXR-Luc HepG2 viability, CellTiter-Fluor, 24 h; series mostly up to 92.4 µM; further: nearly all actives have a fitted effect of over 50% in size; further: potency means the concentration at half of the fitted maximal effect
Summary of the method: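 Same-well viability read: CellTiter-Fluor added after 23 hr compound exposure, fluorescence measured 1 hr later. Cells were PXR-Luc HepG2 seeded at 2,000/well in 5% charcoal-stripped FBS medium, rested 5 hr before dosing at 37 C.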

[10] = Caspase-3/7 induction in HepG2 cells by small molecules, qHTS assay (AID 1346978); conditions: HepG2 caspase-3/7 activation, Caspase-Glo luminescence, 17 h; series mostly up to 92.4 µM; further: nearly all actives have a fitted effect of over 15% in size
Summary of the method: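 Wild-type HepG2 cells, 2,000/well, settled 5 hr at 37 C and 5% CO2, then compound-treated for 17 hr; caspase-3/7 activity read by luminescent Caspase-Glo 3/7 after 30 min at room temperature.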

[11] = Caspase-3/7 induction in CHO-K1 cells by small molecules, qHTS assay (AID 1346980); conditions: CHO-K1 caspase-3/7 induction, Caspase-Glo luminescence, 17 h; series mostly up to 92.4 µM; further: nearly all actives have a fitted effect of over 15% in size
Summary of the method: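 Wild-type CHO-K1 cells exposed to compounds for 17hr at 37 C, 5% CO2. Caspase-3/7 activity then measured by Caspase-Glo 3/7 luminescence after 30min at room temperature.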

[12] = Caspase-3/7 induction in HepG2 cells by small molecules, qHTS cell viability counter screen (AID 1346981); conditions: CellTiter-Fluor fluorescence, 17 h; series mostly up to 92.4 µM; further: nearly all actives have a fitted effect of over 30% in size; further: potency means the concentration at half of the fitted maximal effect
Summary of the method: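 Multiplexed with the caspase-3/7 assay: HepG2 cells, 16 hr compound treatment, CellTiter-Fluor viability detection by fluorescence.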

[13] = molecular target: Nuclear receptor subfamily 1 group I member 2 (Rattus norvegicus) (UniProt Q9R1A7); assay: Rat pregnane X receptor (rPXR) activation by small molecules, qHTS assay (AID 1346983); conditions: rPXR luciferase reporter cells, One-Glo luminescence, 24 h; max activation: hits give high values; further: nearly all actives have a fitted effect of over 20% in size
Summary of the method: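 Cell-based rPXR activation assay: rPXR cells, 2,000 per well, rested 5hr at 37 C, then exposed to compounds in DMSO for 24 hr at 37 C. Luciferase activity read by One-Glo luminescence after 30 min at room temperature.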

[14] = molecular target: Nuclear receptor subfamily 1 group I member 2 (Homo sapiens) (UniProt O75469); assay: CYP3A4 induction through human pregnane X receptor (PXR) by small molecules, qHTS assay (AID 1346984); conditions: DPX-2 HepG2 PXR, CYP3A4-luciferin luminescence, 24 h; series mostly up to 46.1 µM; further: nearly all actives have a fitted effect of over 40% in size
Summary of the method: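 qHTS, concentration-response format: HepG2 DPX-2 line, PXR/CYP3A4-luc. Exposure 24 h, 37C. Substrate Luciferin-IPA 3uM final, 3 h. Detection One-Glo, 30 min RT.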

[15] = molecular target: Nuclear receptor subfamily 1 group I member 2 (Homo sapiens) (UniProt O75469); assay: Human pregnane X receptor (PXR) activation by small molecules, qHTS assay (AID 1346985); conditions: DPX-2 HepG2 CYP3A4-luciferase, 24 h; series mostly up to 38.3 µM; further: nearly all actives have a fitted effect of over 40% in size
Summary of the method: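 DPX-2 cells (HepG2 co-transfected with a PXR response element and a CYP3A4-promoter luciferase construct) were seeded at 2,000 per well, rested 5 hr at 37C, then exposed to DMSO-dissolved compounds for 24 hr. Activation was read as luciferase luminescence.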

[16] = qHTS assay to identify small molecule agonists of the estrogen receptor alpha (ER-alpha) signaling pathway in the presence of an antagonist - cell viability counter screen (AID 1259386); conditions: VM7Luc4E2 viability, CellTiter-Fluor fluorescence, 22 h; series mostly up to 92.4 µM;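 further: cells exposed to compounds for 22 h at 37 °C before the viability read; nearly all actives have a fitted effect of over 30% in size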; further: potency means the concentration at half of the fitted maximal effect
Summary of the method: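 ICI-182,780 at 10.0nM final accompanies the compound titration (15 concentrations, 22hr, 37C) on VM7Luc4E2 cells. The CellTiter-Fluor fluorescence readout runs in the same wells as the luciferase assay.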

[17] = qHTS assay to identify small molecule agonists of the TGF-beta/Smad signaling pathway - cell viability counter screen (AID 1346829); conditions: SBE-bla HEK293T viability, CellTiter-Glo luminescence, 5 h; series mostly up to 76.8 µM; further: top concentration of the series differs between compounds; nearly all actives have a fitted effect of over 45% in size
Summary of the method: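 Same-well cytotoxicity: CellTiter-Glo added after the 2 hr room-temperature beta-lactamase substrate step, luminescence measured 30 min later; cells had 5 hr of compound at 37 C.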

[18] = molecular target: Nuclear receptor subfamily 1 group I member 2 (Homo sapiens) (UniProt O75469); assay: Human pregnane X receptor (PXR) small molecule agonists, qHTS assay (AID 1346982); conditions: PXR-Luc HepG2, CYP3A4 luciferase reporter, 24 h; series mostly up to 92.4 µM; further: nearly all actives have a fitted effect of over 35% in size; further: potency means the concentration at half of the fitted maximal effect
Summary of the method: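 We seeded PXR-Luc HepG2 cells in assay medium containing 5% charcoal-stripped FBS, added compounds 5 hr later, incubated 24 hr, and read luminescence with ONE-Glo reagent.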

[19] = Caspase-3/7 induction in CHO-K1 cells by small molecules, qHTS cell viability counter screen (AID 1346979); conditions: CellTiter-Fluor fluorescence, 17 h; series mostly up to 92.4 µM; further: nearly all actives have a fitted effect of over 35% in size; further: potency means the concentration at half of the fitted maximal effect
Summary of the method: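 Cytotoxicity counter screen: CellTiter-Fluor added to compound-treated wild-type CHO-K1 cells at 16 h (37C, 5% CO2), fluorescence measured 1 h later; same wells as caspase-3/7 measurement.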
On the % scale 0 is the no-effect control and ±100 the full control effect.

Sequence of Nuclear receptor subfamily 1 group I member 2 (Homo sapiens) (O75469 whole entry, looked up): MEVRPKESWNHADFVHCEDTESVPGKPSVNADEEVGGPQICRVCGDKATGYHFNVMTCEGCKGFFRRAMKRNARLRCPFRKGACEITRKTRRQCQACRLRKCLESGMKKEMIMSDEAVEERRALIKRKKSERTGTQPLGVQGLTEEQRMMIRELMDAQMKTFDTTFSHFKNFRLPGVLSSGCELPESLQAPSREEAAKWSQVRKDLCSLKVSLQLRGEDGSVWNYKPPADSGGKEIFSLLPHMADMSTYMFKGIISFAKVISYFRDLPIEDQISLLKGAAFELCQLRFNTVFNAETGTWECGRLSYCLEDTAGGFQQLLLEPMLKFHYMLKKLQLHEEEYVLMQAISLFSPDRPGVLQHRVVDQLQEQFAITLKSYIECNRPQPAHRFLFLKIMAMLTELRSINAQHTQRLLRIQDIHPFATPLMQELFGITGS
Sequence of Progesterone receptor (Homo sapiens) (P06401 whole entry, looked up): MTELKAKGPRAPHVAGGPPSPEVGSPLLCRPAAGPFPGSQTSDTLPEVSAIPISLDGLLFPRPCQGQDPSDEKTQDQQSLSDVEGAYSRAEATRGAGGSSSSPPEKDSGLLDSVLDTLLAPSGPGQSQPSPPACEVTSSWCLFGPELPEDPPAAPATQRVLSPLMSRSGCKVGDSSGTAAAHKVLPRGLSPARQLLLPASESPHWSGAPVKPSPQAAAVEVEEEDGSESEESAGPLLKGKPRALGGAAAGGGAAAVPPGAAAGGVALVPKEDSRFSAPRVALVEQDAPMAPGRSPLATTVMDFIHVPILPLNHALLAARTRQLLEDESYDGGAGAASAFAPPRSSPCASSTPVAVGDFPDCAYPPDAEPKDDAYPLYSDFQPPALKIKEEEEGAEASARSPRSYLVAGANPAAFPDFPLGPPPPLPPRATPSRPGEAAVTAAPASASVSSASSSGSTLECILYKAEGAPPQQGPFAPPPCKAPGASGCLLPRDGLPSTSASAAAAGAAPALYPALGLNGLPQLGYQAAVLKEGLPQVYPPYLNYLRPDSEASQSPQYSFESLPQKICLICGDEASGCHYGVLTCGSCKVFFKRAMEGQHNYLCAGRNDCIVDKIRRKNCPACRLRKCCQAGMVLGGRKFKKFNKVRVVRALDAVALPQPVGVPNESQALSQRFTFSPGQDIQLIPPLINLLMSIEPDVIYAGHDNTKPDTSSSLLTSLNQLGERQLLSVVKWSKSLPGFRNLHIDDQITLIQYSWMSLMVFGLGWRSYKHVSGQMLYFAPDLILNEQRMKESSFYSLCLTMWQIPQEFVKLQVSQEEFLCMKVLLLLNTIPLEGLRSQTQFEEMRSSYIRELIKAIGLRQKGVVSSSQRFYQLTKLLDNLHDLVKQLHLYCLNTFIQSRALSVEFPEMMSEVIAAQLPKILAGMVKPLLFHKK
Sequence of Thyrotropin-releasing hormone receptor (Homo sapiens) (P34981 whole entry, looked up): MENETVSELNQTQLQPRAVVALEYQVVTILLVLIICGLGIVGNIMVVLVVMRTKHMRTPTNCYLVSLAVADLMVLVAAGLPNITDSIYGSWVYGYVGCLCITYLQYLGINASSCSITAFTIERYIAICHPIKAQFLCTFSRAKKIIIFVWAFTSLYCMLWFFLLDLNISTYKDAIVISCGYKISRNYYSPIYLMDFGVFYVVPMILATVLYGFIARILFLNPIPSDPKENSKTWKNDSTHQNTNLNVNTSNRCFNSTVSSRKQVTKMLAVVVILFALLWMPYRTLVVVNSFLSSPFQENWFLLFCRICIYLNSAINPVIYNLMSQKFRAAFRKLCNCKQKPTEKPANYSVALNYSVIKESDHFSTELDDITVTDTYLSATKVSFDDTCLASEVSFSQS
Sequence of Nuclear receptor subfamily 1 group I member 2 (Rattus norvegicus) (Q9R1A7 whole entry, looked up): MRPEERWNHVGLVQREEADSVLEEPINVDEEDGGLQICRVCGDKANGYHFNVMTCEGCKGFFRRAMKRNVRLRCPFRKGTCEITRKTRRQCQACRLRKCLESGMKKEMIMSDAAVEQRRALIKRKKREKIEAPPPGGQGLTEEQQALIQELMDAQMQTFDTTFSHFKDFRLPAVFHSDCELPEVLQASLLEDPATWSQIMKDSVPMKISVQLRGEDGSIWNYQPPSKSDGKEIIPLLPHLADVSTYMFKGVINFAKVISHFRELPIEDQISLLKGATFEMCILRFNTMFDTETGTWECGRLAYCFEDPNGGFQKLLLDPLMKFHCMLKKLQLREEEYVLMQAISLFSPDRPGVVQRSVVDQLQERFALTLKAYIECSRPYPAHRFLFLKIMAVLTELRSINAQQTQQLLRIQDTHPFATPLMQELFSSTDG

CC1=CC[C@@H]2C[C@H]1C2(C)C
inactive: activation [1] 3.56% [at 19 µM] | activity change, negative = inhibition [2] 6.78% [at 18.9 µM] | activity change, negative = cytotoxicity [3] 0.83% [at 18.9 µM] | activity change, negative = cytotoxicity [4] -14.1% [at 19 µM] | viability change, negative = cytotoxic [5] 2.23% [at 15.8 µM] | activation [6] 0.129% [at 15.8 µM] | activity, negative = inhibition [7] 3.09% [at 10.5 µM] | activation [8] -0.516% [at 11.8 µM] | activity change, negative = cytotoxicity [9] 1.01% [at 19 µM] | caspase activation [10] -0.809% [at 19 µM] | caspase-3/7 activation [11] 0.0875% [at 19 µM] | activity change, negative = cytotoxicity [12] -0.185% [at 19 µM]

C[C@@H]1[C@H](O)[C@@H](C)/C=C/C=C\C=C\C=C\C=C\C=C\C=C\[C@H](O[C@@H]2O[C@H](C)[C@@H](O)[C@H](N)[C@@H]2O)C[C@@H]2O[C@](O)(C[C@@H](O)C[C@@H](O)[C@H](O)CC[C@@H](O)C[C@@H](O)CC(=O)O[C@H]1C)C[C@H](O)[C@H]2C(=O)O (stereo in doubt)
inactive: Potency [1] | outcome [5] | Potency [10] | outcome [11] | max activation [13] 1.92% | Potency [14] | Potency [15]
active: Potency [12] 48.6 µM

CC1=CC[C@@]23C[C@@H]1C(C)(C)[C@@H]2CC[C@H]3C
inactive: Potency [16] | Potency [1] | Potency [2] | Potency [4] | Potency [17] | Potency [6] | outcome [7] | outcome [8] | Potency [9] | Potency [10] | outcome [11] | Potency [12] | Potency [18]

Nc1nc2ccc(OC(F)(F)F)cc2s1
active: Potency [18] 13.3 µM
inactive: Potency [16] | Potency [1] | Potency [3] | Potency [4] | outcome [5] | Potency [6] | Potency [9] | Potency [10] | outcome [11] | Potency [12]

Cc1cc(CCC(=O)OCCOCCOCCOC(=O)CCc2cc(C)c(O)c(C(C)(C)C)c2)cc(C(C)(C)C)c1O
inactive: Potency [1] | Potency [2] | Potency [4] | outcome [5] | Potency [17] | Potency [6] | outcome [7] | outcome [8] | Potency [9] | Potency [10] | Potency [19] | outcome [11] | Potency [12]

CC(C)COC(=O)c1ccc(O)cc1
active: Potency [18] 3.06 µM
inactive: Potency [1] | Potency [3] | Potency [17] | Potency [6] | outcome [7] | outcome [8] | Potency [9] | Potency [10] | outcome [11] | Potency [12]

O=C1OC(=O)c2c(Br)c(Br)c(Br)c(Br)c21
inactive: Potency [1] | Potency [3] | Potency [4] | outcome [5] | Potency [17] | Potency [6] | outcome [7] | outcome [8] | Potency [9] | Potency [19] | outcome [11] | Potency [12] | Potency [18]

COc1ccc(-c2cc(C(F)F)nn2-c2ccc(S(N)(=O)=O)cc2)cc1F
inactive: Potency [16] | Potency [1] | Potency [4] | outcome [7] | outcome [8] | Potency [9] | Potency [10] | outcome [11] | Potency [12] | max activation [13] -1.2% | Potency [14] | Potency [15]
active: Potency [18] 15 µM

COc1ccc(-n2nc(C(F)F)cc2-c2ccc(S(C)=O)cc2)cc1 (stereo not given)
inactive: Potency [16] | Potency [1] | Potency [4] | outcome [5] | Potency [17] | outcome [7] | outcome [8] | Potency [9] | Potency [10] | outcome [11] | Potency [12]
active: Potency [18] 30.6 µM

Cc1c(C2(c3cc(Br)c(O)c(Br)c3C)OS(=O)(=O)c3ccccc32)cc(Br)c(O)c1Br
inactive: Potency [1] | Potency [17] | Potency [6] | outcome [7] | outcome [8] | Potency [10] | outcome [11] | Potency [18]
active: Potency [16] 13.3 µM | Potency [3] 18.8 µM | Potency [9] 14.9 µM | Potency [19] 16.7 µM | Potency [12] 18.8 µM

COc1cc(OC)c2ccc(=O)oc2c1
inactive: Potency [16] | Potency [1] | Potency [3] | Potency [4] | outcome [5] | Potency [6] | Potency [9] | Potency [10] | outcome [11] | Potency [12] | Potency [18]
